Data from PubChem BioAssay AID1159580 (chemical genetic matrix, 2015).
Hit rate of the full screen: of about 5,500 compounds, about 2,000 (36%) were called active. About 18% were inconclusive and are not listed. Cut-off read from the data, not from the text of the source: active = normalized growth mostly below about 0.91 (no sharp cut-off); inconclusive = no clear call, values can overlap the other calls; inactive = mostly above about 0.92. This is one part of the list.

Test: chemical genetic growth profiling, strain panel (AID 1159580);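 note: tested at 20 µM; growth read once vehicle control cultures reached saturation at 30 °C; 1 = growth at the plate median or of vehicle wells; lower values mean less growth of the strain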
Details: growth OD

Measured: normalized growth

CC1=CC(=O)c2ccccc2C1=O
active: S. cerevisiae deletion strains, locus YJR075W, strain HOC1, active compounds read low 0.0628 | S. cerevisiae deletion strains, locus YKL009W, strain mrt4, active compounds read low 0.0847 | S. cerevisiae deletion strains, locus YKL085W, strain MDH1 (second series), active compounds read low 0.494 | S. cerevisiae deletion strains, locus YKL085W, strain MDH1, active compounds read low 0.494 | S. cerevisiae deletion strains, locus YKL160W, strain elf1, active compounds read low 0.822 | S. cerevisiae deletion strains, locus YKL190W, strain CNB1, active compounds read low 0.0475 | S. cerevisiae deletion strains, locus YKR001C, strain vps1, active compounds read low 0.0601 | S. cerevisiae deletion strains, locus YLR027C, strain aat2, active compounds read low 0.862 | S. cerevisiae deletion strains, locus YLR039C, strain RIC1, active compounds read low 0.0839 | S. cerevisiae deletion strains, locus YLR058C, strain SHM2, active compounds read low 0.0596 | S. cerevisiae deletion strains, locus YLR102C, strain apc9, active compounds read low 0.0585 | S. cerevisiae deletion strains, locus YLR113W, strain HOG1, active compounds read low 0.294 | S. cerevisiae deletion strains, locus YLR221C, strain rsa3, active compounds read low 0.819 | S. cerevisiae deletion strains, locus YLR262C, strain YPT6, active compounds read low 0.155 | S. cerevisiae deletion strains, locus YLR268W, strain sec22, active compounds read low 0.0659 | S. cerevisiae deletion strains, locus YLR330W, strain CHS5, active compounds read low 0.0494 | S. cerevisiae deletion strains, locus YLR342W, strain FKS1 (second series), active compounds read low 0.0779 | S. cerevisiae deletion strains, locus YLR371W, strain rom2, active compounds read low 0.0598 | S. cerevisiae deletion strains, locus YLR418C, strain cdc73, active compounds read low 0.0923 | S. cerevisiae deletion strains, locus YML016C, strain PPZ1, active compounds read low 0.0501 | S. cerevisiae deletion strains, locus YML032C, strain rad52, active compounds read low 0.112 | S. cerevisiae deletion strains, locus YML124C, strain tub3, active compounds read low 0.0587 | S. cerevisiae deletion strains, locus YMR058W, strain fet3, active compounds read low 0.832 | S. cerevisiae deletion strains, locus YMR078C, strain ctf18, active compounds read low 0.0795 | S. cerevisiae deletion strains, locus YMR205C, strain PFK2, active compounds read low 0.799 | S. cerevisiae deletion strains, locus YMR223W, strain ubp8, active compounds read low 0.0622 | S. cerevisiae deletion strains, locus YMR263W, strain SAP30, active compounds read low 0.0592 | S. cerevisiae deletion strains, locus YMR307W, strain GAS1, active compounds read low 0.118 | S. cerevisiae deletion strains, locus YNL067W, strain RPL9B, active compounds read low 0.0512 | S. cerevisiae deletion strains, locus YNL071W, strain lat1, active compounds read low 0.543 | S. cerevisiae deletion strains, locus YNL128W, strain TEP1, active compounds read low 0.0609 | S. cerevisiae deletion strains, locus YNL153C, strain GIM3, active compounds read low 0.0481 | S. cerevisiae deletion strains, locus YNL183C, strain NPR1, active compounds read low 0.393 | S. cerevisiae deletion strains, locus YNL233W, strain BNI4, active compounds read low 0.0537 | S. cerevisiae deletion strains, locus YNL248C, strain rpa49, active compounds read low 0.883 | S. cerevisiae deletion strains, locus YNL250W, strain rad50, active compounds read low 0.513 | S. cerevisiae deletion strains, locus YNL271C, strain bni1, active compounds read low 0.705 | S. cerevisiae deletion strains, locus YNL298W, strain CLA4, active compounds read low 0.363 | S. cerevisiae deletion strains, locus YNL307C, strain MCK1, active compounds read low 0.0683 | S. cerevisiae deletion strains, locus YNL322C, strain KRE1, active compounds read low 0.047 | S. cerevisiae deletion strains, locus YNR052C, strain pop2, active compounds read low 0.12 | S. cerevisiae deletion strains, locus YOL006C, strain TOP1, active compounds read low 0.0979 | S. cerevisiae deletion strains, locus YOL147C, strain pex11, active compounds read low 0.0692 | S. cerevisiae deletion strains, locus YOR061W, strain CKA2, active compounds read low 0.05 | S. cerevisiae deletion strains, locus YOR069W, strain VPS5, active compounds read low 0.0532 | S. cerevisiae deletion strains, locus YOR083W, strain WHI5, active compounds read low 0.882 | S. cerevisiae deletion strains, locus YOR106W, strain vam3, active compounds read low 0.818 | S. cerevisiae deletion strains, locus YOR136W, strain idh2, active compounds read low 0.0688 | S. cerevisiae deletion strains, locus YOR144C, strain elg1, active compounds read low 0.063 | S. cerevisiae deletion strains, locus YOR184W, strain ser1, active compounds read low 0.0695 | S. cerevisiae deletion strains, locus YOR231W, strain MKK1, active compounds read low 0.277 | S. cerevisiae deletion strains, locus YOR270C, strain vph1, active compounds read low 0.776 | S. cerevisiae deletion strains, locus YOR316C, strain cot1, active compounds read low 0.0564 | S. cerevisiae deletion strains, locus YPL051W, strain arl3, active compounds read low 0.892 | S. cerevisiae deletion strains, locus YPL055C, strain LGE1, active compounds read low 0.0708 | S. cerevisiae deletion strains, locus YPL241C, strain CIN2, active compounds read low 0.0549 | S. cerevisiae deletion strains, locus YPL256C, strain CLN2, active compounds read low 0.356 | S. cerevisiae deletion strains, locus YPR119W, strain clb2, active compounds read low 0.063 | S. cerevisiae deletion strains, locus YPR141C, strain kar3, active compounds read low 0.859 | S. cerevisiae deletion strains, locus YPR163C, strain tif3, active compounds read low 0.0724 | S. cerevisiae deletion strains, locus YPR167C, strain met16, active compounds read low 0.0586 | S. cerevisiae deletion strains, strain wtn01, active compounds read low 0.0598 | S. cerevisiae strains, strain wild type, active compounds read low 0.0461
inactive: S. cerevisiae deletion strains, locus YKL068W, active compounds read low 1.01 | S. cerevisiae deletion strains, locus YKR026C, strain gcn3, active compounds read low 1.03 | S. cerevisiae deletion strains, locus YKR091W, strain srl3, active compounds read low 1.03 | S. cerevisiae deletion strains, locus YLL001W, strain dnm1, active compounds read low 0.93 | S. cerevisiae deletion strains, locus YLL026W, active compounds read low 0.997 | S. cerevisiae deletion strains, locus YLL041C, strain sdh2, active compounds read low 1.04 | S. cerevisiae deletion strains, locus YLR258W, strain gsy2, active compounds read low 0.933 | S. cerevisiae deletion strains, locus YLR262C, strain YPT6 (second series), active compounds read low 0.916 | S. cerevisiae deletion strains, locus YLR320W, strain mms22, active compounds read low 0.881 | S. cerevisiae deletion strains, locus YLR342W, strain FKS1, active compounds read low 1.01 | S. cerevisiae deletion strains, locus YLR357W, strain rsc2, active compounds read low 1.04 | S. cerevisiae deletion strains, locus YLR370C, strain arc18, active compounds read low 0.958 | S. cerevisiae deletion strains, locus YLR384C, strain iki3, active compounds read low 1.04 | S. cerevisiae deletion strains, locus YML120C, strain ndi1, active compounds read low 0.968 | S. cerevisiae deletion strains, locus YMR125W, strain sto1, active compounds read low 1.04 | S. cerevisiae deletion strains, locus YMR129W, active compounds read low 1.01 | S. cerevisiae deletion strains, locus YMR231W, strain pep5, active compounds read low 1.02 | S. cerevisiae deletion strains, locus YNL209W, strain ssb2, active compounds read low 0.983 | S. cerevisiae deletion strains, locus YNL322C, strain KRE1 (second series), active compounds read low 0.999 | S. cerevisiae deletion strains, locus YNR049C, strain mso1, active compounds read low 1.02 | S. cerevisiae deletion strains, locus YOR001W, strain rrp6, active compounds read low 0.923 | S. cerevisiae deletion strains, locus YOR070C, strain gyp1, active compounds read low 0.959 | S. cerevisiae deletion strains, locus YOR080W, strain dia2, active compounds read low 1.03 | S. cerevisiae deletion strains, locus YOR265W, strain rbl2, active compounds read low 0.983 | S. cerevisiae deletion strains, locus YOR290C, strain snf2, active compounds read low 1.02 | S. cerevisiae deletion strains, locus YPL078C, strain atp4, active compounds read low 0.941 | S. cerevisiae deletion strains, locus YPL106C, strain sse1, active compounds read low 0.904 | S. cerevisiae deletion strains, locus YPL240C, strain hsp82, active compounds read low 1
